Molecules are shown by their SMILES. About 83,000 compounds went through this panel and 20% of them were active in at least one assay; those are over-represented in the sample as a whole.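 Activity criterion: percent growth below 10, measured after cells in 96-well plates were exposed to a single compound concentration for 48 hours.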 The source made the active and inactive calls.

The subject of this test is BT-549 breast. Briefly: NCI-60 one-dose screen, 48 h (100 = growth as untreated, 0 = no growth, -100 = all killed). As to conditions: 10 µM unless noted. The procedure: Growth inhibition of the BT-549 human tumor cell line is measured as a screen for anti-cancer activity. Cells are grown in 96 well plates and exposed to the test compound for 48 hours. Compounds are tested at a single concentration, which is 10^-5 M for most compounds. The reported endpoint is percent growth (GI% or GIPRCNT), where numbers from 0 - 100% represent growth inhibition, and numbers from -100% - 0 represent cell death. For example, a value of 40 represents 60% growth inhibition. A value of 0 means no net growth occurred over the course of the experiment. A value of -40 indicates 40% of cells at the beginning of the experiment died by the end of the experiment. A value of -100 means all cells are dead at the end of the experiment.
NCI-60 Human Tumor Cell Lines Screen was performed using the standard one-dose NCI protocol, which is described in more detail at https://dtp.cancer.gov/discovery_development/nci-60/default.htm.
Compounds with GIPRCNT values below 10 were considered active. Activity score was based on GIPRCNT using the following formula: […]
Score is 0 for GIPRCNT values of 100 or above, 50 for GIPRCNT values of 0, and 100 for GIPRCNT values of -100.
In the case of `C/C(=C(/c1ccc(Cl)cc1)c1ccc(OCCN2CCCCCC2)cc1)c1ccccc1`, the growth is 84.4% (inactive).

On to `COc1ccc(C(=O)c2cc(OC)c(OC)c(OC)c2)cc1/C=C/C(=O)c1ccc(F)cc1`, for which the growth is 81.2% (inactive).

For `N#CC[C@H](C1CCCC1)n1cc(-c2ncnc3[nH]ccc23)cn1`, the growth is 77.9% (inactive).

Take `CCNC(=O)C#Cc1ccc2c(C(=Nc3ccc(CN(C)C)cc3)c3ccccc3)c(O)[nH]c2c1`: the growth is 52.8% (inactive).

`CNC(=O)CN1CCC(Oc2cc3c(Nc4cccc(Cl)c4F)ncnc3cc2OC)CC1`: the growth was 93.5% (inactive).

As to `Cc1cc(-c2cc(OC(=O)c3ccccc3)ccc2Cl)cc2nnc(Nc3ccc(OCCN4CCCC4)cc3)nc12`, the growth is 110% (inactive).

With `CN1[C@@H]2CC[C@H]1/C(=C\c1ccccc1)C1=C2[C@@H](c2ccccc2)C(C#N)=C(N)O1`, the growth is 67% (inactive).

Turning to `NC1(C(=O)N[C@@H](CCO)c2ccc(Cl)cc2)CCN(c2ncnc3[nH]ccc23)CC1`, the growth is -9.59% (active).

As for `Cc1cc([C@@H](C)Nc2ccccc2C(=O)O)c2nc(N3CCOCC3)cc(=O)n2c1`, the growth was 22.3% (inactive).

With `N#Cc1cc2[nH]c3ccc(OC(F)(F)F)cc3c2oc1=O`, the growth is 76.5% (inactive).

As for `CC(=O)C(C(C)=O)C(c1ccccc1)C(C(C)=O)C(C)=O`, the growth is 105% (inactive).

As for `COc1ccc(F)c(F)c1C(=O)c1cnc(NC2CCN(S(C)(=O)=O)CC2)nc1N`, the growth is -11.8% (active).

In the case of `COC(=O)c1ccc2c(C(=Nc3ccc(N(C)C(=O)CN4CCN(C)CC4)cc3)c3ccccc3)c(O)[nH]c2c1`, the growth is 55.8% (inactive).

As for `CSC1=C(N)C(=O)c2[nH]cc(CO)c2C1=N`, the growth was -93.5% (active).

For `CC(=O)OCCC/C(=C\c1ccc2ccccc2c1)[N+](=O)[O-]`, the growth was -25.6% (active).

Take `COC(=O)c1[nH]cnc1/N=N/N(C)CCO`: the growth is 98.4% (inactive).

Take `COc1cc2c(cc1O)c(=O)n(CCN(C)C)c1c3cc4c(cc3ncc21)OCO4`: the growth is -15.5% (active).

With `CCc1nc2ccc(Cc3ccc(C(=O)NO)cc3)cc2c(=O)n1CCc1ccccc1`, the growth was -31.2% (active).

As to `CNC(=O)c1cc(COc2nnc(Nc3ccc(Cl)cc3)c3ccoc23)ccn1`, the growth is 29.8% (inactive).

`Cn1nccc1Nc1nccc(-c2ccn([C@H](CO)c3ccc(Cl)c(F)c3)c(=O)c2)n1`: the growth was 93.6% (inactive).

Consider `C=CC(=O)Nc1cc2c(Nc3ccc(F)c(Cl)c3)ncnc2cc1C#CC(C)(C)N1CCN(C)CC1`, for which the growth was -94% (active).

Take `CC(C)CC(=O)Nc1n[nH]c2c1CN(C(=O)C1CCN(C)CC1)C2(C)C`: the growth was 33.7% (inactive).

In the case of `CC[C@H](CO)Nc1nc(NCc2ccccc2)c2ncn(C(C)C)c2n1`, the growth was 78.1% (inactive).

For the compound `CCn1c(-c2nonc2N)nc2c(C#CC(C)(C)O)ncc(OC[C@H]3CCCNC3)c21`, the growth was 49.6% (inactive).

As for `CC(C)=CCc1cc2c(cc1O)C1=C(C(=O)C3=C(C1=O)S(=O)(=O)CCN3)C(C=C(C)C)O2` (stereo not given), the growth was -73.6% (active).

On to `CC(=O)C1=C(C)NC(SCc2nnc(-c3ccc(C)cc3)o2)=NC1c1ccc(F)cc1` (stereo not given), for which the growth is 86.1% (inactive).

Take `Cc1cc(C)n(CC(=O)Nc2ccc(-c3nc4ccccc4s3)cc2)n1`: the growth was 115% (inactive).

For `C=CC[n+]1c(/C=C/C=C2\N(C)c3ccccc3C2(C)C)sc2ccc(OC)cc21`, the growth is 14.6% (inactive).

In the case of `CCN1/C(=C/C=C/c2n(-c3ccccc3)c3ccc(-c4nc5ccccc5s4)cc3[n+]2CC)N(c2ccccc2)c2ccc(-c3nc4ccccc4s3)cc21`, the growth is -5.34% (active).

In the case of `Clc1ccc2c(NCCCNCc3ccc4c(c3)OCO4)ccnc2c1`, the growth is 51.5% (inactive).

Take `COC(=O)[C@]12CC[C@@H](C)[C@H](C)[C@@H]1C1=CC[C@@H]3[C@@]4(C)C(c5cnco5)=C[C@@](C)(CO)C4=CC[C@@]3(C)[C@]1(C)CC2`: the growth was 56.4% (inactive).

Turning to `CN1CCN(CCCOc2cccc3nc(Nc4ccc(Cl)c(C(F)(F)F)c4)ccc23)CC1`, the growth is 59.1% (inactive).

Consider `COc1ncc(-c2ccc3nccc(-c4ccnnc4)c3c2)cc1NS(=O)(=O)c1ccc(F)cc1F`, for which the growth is -31.7% (active).

As for `Cc1cc(N2CCOCC2)nc(N(CCNc2ccnc3cc(Cl)ccc23)Cc2cccs2)n1`, the growth is -16.3% (active).

Turning to `Cc1cc(Nc2ncc(Cl)c(Nc3ccccc3S(=O)(=O)C(C)C)n2)c(OC(C)C)cc1C1CCNCC1`, the growth is -78.4% (active).

In the case of `Clc1ccc(C(Cn2ccnc2)OCc2ccsc2Cl)c(Cl)c1` (stereo not given), the growth was 40% (inactive).

For the compound `CN1CCN(CCOc2cc(OC3CCOCC3)c3c(Nc4c(Cl)ccc5c4OCO5)ncnc3c2)CC1`, the growth was 89.2% (inactive).

`C=C1C(=O)O[C@H]2[C@H]1CC/C(C=Nc1c(N)cc(C(F)(F)F)cc1C(F)(F)F)=C\CC[C@@]1(C)O[C@@H]21`: the growth was -31.5% (active).

`N#Cc1c(-c2ccc(Cl)cc2)csc1NC(=O)Nc1cccc(C(F)(F)F)c1`: the growth is 26.3% (inactive).

As to `c1ccc2c(c1)CCN(NCCN1CCCC1)C2`, the growth was 99.8% (inactive).

The values are drawn from PubChem BioAssay (NCI).
